# Measurements taken from PubChem BioAssay (NCI).
# Where “and” joins values, the source holds several entries; their conditions need not be identical. Identical values can stand only once. Compounds without any hit were thinned out: in the full panel of roughly 83,000, 20% have a hit.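 Interpretation: 100, growth as untreated; towards 0, rising growth inhibition; 0, no net growth; 0 to -100, cell death. Compounds scoring below 10 were considered active.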 Calls of active or inactive are those of the source.
# Tested on: HL-60(TB) leukemia
# Experiment: NCI-60 one-dose screen, 48 h (100 = growth as untreated, 0 = no growth, -100 = all killed)
# Conditions: 10 µM unless noted
row,SMILES,growth
1,C=Cc1cc[n+](CCCCCCCCCCCC)cc1,80% (inactive)
2,Cn1cc([C@@H]2Nc3ccc4[nH]ncc4c3[C@H]3[C@H]4CCC(C4)[C@H]32)c(C(F)(F)F)n1,7.12% (active)
3,COC1C[C@H](O[C@@H]2C[C@H](O[C@@H]3C[C@H](O[C@@H]4C(=O)c5c(cc6cc(O[C@H]7C[C@@H](O[C@H]8C[C@@H](O)[C@H](O)C(C)O8)[C@H](O)C(C)O7)c(C)c(O)c6c5O)C[C@H]4C(OC)C(=O)[C@@H](O)[C@@H](C)O)OC(C)[C@H]3O)OC(C)[C@@H]2O)OC(C)[C@@H]1O (some centres not stated),-0.253% (active)
4,COc1cc(Cn2c(-c3nonc3N)nc3ccccc32)ccc1C,-3.72% (active)
5,CC[C@H](CC[C@@H](C)[C@H]1CC[C@H]2[C@@H]3CC=C4C[C@@H](O)CC[C@]4(C)[C@H]3CC[C@]12C)C(C)C,125% (inactive) and 100% (inactive)
6,CCOC(=O)NC(N)=O,92.4% (inactive)
7,Nc1c(C(=O)Nc2ccccc2)sc2nc3c(cc12)CCCCC3,10.4% (inactive)
8,Cc1c(Cc2ccccc2)c(=O)oc2c(C)c(OCC(=O)n3nc(C#N)cc3N)ccc12,101% (inactive)
9,C/C(=N\O)c1ccc(NC(=O)CSc2nnc(-c3ccccc3)n2-c2ccccc2)cc1,90.4% (inactive)
10,COc1ccc(-c2cc(/C=C3\C(=O)Nc4cc(Cl)ccc43)[nH]n2)cc1OC,53% (inactive)
11,O=C(NC1C(O)OC(CO)C(O)C1O)NS(=O)(=O)c1ccc(Cl)cc1 (configuration not stated),93.4% (inactive)
12,COc1ccc(CNC(=O)[C@H](O)[C@@H](N)Cc2ccccc2)cc1,102% (inactive)
